Reference: ChEMBL document CHEMBL1961873, “Compounds: GSK PKIS; Assays: Nanosyn kinase panel” (2012)

Legend:
[1] = molecular target: Calcium/calmodulin-dependent protein kinase type II subunit alpha (Homo sapiens) (UniProt Q9UQM7); details: at 1 µM;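 note: reported value is a mean percent inhibition of CAMK2A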
[2] = molecular target: Calcium/calmodulin-dependent protein kinase type II subunit delta (Homo sapiens) (UniProt Q13557); details: at 0.1 µM
[3] = molecular target: Calcium/calmodulin-dependent protein kinase type II subunit delta (Homo sapiens) (UniProt Q13557); details: at 1 µM
[4] = molecular target: T1, Calcium/calmodulin-dependent protein kinase type IV (Homo sapiens) (UniProt Q16566); details: at 0.1 µM
T1 sequence (whole entry): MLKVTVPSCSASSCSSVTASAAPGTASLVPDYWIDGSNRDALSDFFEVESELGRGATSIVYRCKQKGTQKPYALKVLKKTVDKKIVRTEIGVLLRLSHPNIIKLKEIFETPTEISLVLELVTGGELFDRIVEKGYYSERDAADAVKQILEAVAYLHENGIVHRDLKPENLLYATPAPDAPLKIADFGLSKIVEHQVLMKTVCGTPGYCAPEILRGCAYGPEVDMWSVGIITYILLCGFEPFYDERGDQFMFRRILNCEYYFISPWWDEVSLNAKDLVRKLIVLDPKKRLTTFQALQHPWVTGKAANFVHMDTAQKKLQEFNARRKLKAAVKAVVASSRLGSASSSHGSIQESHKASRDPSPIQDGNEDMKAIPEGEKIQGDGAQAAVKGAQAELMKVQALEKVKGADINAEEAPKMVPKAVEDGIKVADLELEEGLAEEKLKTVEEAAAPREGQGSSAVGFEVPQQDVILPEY

[5] = molecular target: T1, Calcium/calmodulin-dependent protein kinase type IV (Homo sapiens); details: at 1 µM
[6] = molecular target: T2, Serine/threonine-protein kinase Chk1 (Homo sapiens) (UniProt O14757); details: at 0.1 µM
T2 sequence (whole entry): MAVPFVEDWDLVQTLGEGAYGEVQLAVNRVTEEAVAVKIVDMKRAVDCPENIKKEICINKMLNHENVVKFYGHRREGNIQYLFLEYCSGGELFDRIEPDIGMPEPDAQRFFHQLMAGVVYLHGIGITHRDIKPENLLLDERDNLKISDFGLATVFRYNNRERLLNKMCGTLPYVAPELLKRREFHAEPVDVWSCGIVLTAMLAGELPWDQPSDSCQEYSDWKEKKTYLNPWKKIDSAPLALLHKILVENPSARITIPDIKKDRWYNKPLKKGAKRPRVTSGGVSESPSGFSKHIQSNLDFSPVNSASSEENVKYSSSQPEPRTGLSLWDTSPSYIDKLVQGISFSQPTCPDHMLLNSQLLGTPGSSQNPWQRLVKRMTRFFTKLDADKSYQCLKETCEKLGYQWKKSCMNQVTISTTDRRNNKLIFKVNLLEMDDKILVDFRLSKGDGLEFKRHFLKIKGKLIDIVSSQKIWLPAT

[7] = molecular target: T2, Serine/threonine-protein kinase Chk1 (Homo sapiens); details: at 1 µM
[8] = molecular target: Serine/threonine-protein kinase Chk2 (Homo sapiens) (UniProt O96017); details: at 0.1 µM
Serine/threonine-protein kinase Chk2 (Homo sapiens), sequence (O96017 whole entry): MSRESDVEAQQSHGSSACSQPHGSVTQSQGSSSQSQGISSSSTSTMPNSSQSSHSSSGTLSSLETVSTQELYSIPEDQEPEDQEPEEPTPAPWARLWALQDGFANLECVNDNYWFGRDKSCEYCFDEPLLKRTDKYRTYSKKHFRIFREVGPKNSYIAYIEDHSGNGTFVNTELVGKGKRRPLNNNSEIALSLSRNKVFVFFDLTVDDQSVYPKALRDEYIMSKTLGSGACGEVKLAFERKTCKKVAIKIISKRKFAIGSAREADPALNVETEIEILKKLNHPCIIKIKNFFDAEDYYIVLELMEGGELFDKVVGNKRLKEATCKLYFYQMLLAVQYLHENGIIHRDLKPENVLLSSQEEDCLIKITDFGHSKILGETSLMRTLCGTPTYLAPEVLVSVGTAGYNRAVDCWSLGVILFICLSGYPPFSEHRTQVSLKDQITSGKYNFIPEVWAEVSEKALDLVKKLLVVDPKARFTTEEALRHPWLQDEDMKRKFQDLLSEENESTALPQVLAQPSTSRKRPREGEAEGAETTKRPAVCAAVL

[9] = molecular target: Serine/threonine-protein kinase Chk2 (Homo sapiens) (UniProt O96017); details: at 1 µM
[10] = molecular target: Death-associated protein kinase 1 (Homo sapiens) (UniProt P53355); details: at 0.1 µM
[11] = molecular target: Death-associated protein kinase 1 (Homo sapiens) (UniProt P53355); details: at 1 µM
[12] = molecular target: T3, Serine/threonine-protein kinase DCLK2 (Homo sapiens) (UniProt Q8N568); details: at 0.1 µM
T3 sequence (whole entry): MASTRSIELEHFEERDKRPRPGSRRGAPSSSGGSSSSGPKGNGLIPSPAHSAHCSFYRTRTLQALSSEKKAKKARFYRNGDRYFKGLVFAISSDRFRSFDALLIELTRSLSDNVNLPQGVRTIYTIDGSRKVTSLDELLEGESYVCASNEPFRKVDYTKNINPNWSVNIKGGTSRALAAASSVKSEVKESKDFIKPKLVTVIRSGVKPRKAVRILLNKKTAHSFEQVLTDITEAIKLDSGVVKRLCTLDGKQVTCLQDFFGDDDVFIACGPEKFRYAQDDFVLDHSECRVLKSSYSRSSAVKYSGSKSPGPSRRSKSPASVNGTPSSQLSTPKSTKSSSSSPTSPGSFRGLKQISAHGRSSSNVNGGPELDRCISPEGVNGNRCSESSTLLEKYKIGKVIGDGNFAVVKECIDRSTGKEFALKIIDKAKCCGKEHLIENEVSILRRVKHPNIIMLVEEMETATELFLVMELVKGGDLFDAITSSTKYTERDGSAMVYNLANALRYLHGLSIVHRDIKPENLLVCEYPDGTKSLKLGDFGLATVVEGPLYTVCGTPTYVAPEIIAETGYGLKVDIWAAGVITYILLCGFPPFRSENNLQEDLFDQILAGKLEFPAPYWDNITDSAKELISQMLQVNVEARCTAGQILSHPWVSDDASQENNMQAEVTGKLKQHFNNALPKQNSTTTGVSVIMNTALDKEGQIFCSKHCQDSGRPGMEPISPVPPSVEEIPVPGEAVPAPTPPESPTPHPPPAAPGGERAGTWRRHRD

[13] = molecular target: T3, Serine/threonine-protein kinase DCLK2 (Homo sapiens); details: at 1 µM
[14] = molecular target: MAP kinase-activated protein kinase 2 (Homo sapiens) (UniProt P49137); details: at 0.1 µM
MAP kinase-activated protein kinase 2 (Homo sapiens), sequence (P49137 whole entry, looked up): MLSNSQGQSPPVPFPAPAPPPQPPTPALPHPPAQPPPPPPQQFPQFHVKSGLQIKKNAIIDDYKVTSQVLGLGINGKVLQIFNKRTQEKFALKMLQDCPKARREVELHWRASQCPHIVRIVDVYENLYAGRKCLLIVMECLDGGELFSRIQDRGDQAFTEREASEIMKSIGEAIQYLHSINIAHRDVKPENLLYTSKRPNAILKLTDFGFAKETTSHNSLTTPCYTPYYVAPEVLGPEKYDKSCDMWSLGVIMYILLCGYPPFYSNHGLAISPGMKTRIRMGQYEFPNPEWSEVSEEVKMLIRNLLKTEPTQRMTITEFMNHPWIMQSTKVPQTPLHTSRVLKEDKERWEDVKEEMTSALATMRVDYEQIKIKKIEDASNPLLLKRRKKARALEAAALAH

[15] = molecular target: MAP kinase-activated protein kinase 2 (Homo sapiens) (UniProt P49137); details: at 1 µM
[16] = molecular target: MAP kinase-activated protein kinase 3 (Homo sapiens) (UniProt Q16644); details: at 0.1 µM
MAP kinase-activated protein kinase 3 (Homo sapiens), sequence (Q16644 whole entry, looked up): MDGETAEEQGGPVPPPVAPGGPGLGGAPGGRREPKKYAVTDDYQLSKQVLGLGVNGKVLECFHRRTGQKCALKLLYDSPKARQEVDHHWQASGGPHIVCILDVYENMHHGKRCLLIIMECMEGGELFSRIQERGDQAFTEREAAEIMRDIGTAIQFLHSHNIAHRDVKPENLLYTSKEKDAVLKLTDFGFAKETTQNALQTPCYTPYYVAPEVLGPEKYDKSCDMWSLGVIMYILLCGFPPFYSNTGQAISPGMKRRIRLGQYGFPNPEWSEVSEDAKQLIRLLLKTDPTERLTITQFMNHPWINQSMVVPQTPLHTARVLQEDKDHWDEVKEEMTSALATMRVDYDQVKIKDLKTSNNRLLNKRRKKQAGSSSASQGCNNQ

[17] = molecular target: MAP kinase-activated protein kinase 3 (Homo sapiens) (UniProt Q16644); details: at 1 µM
[18] = molecular target: Serine/threonine-protein kinase MARK1 (Homo sapiens) (UniProt Q9P0L2); details: at 0.1 µM
Serine/threonine-protein kinase MARK1 (Homo sapiens), sequence (Q9P0L2 whole entry, looked up): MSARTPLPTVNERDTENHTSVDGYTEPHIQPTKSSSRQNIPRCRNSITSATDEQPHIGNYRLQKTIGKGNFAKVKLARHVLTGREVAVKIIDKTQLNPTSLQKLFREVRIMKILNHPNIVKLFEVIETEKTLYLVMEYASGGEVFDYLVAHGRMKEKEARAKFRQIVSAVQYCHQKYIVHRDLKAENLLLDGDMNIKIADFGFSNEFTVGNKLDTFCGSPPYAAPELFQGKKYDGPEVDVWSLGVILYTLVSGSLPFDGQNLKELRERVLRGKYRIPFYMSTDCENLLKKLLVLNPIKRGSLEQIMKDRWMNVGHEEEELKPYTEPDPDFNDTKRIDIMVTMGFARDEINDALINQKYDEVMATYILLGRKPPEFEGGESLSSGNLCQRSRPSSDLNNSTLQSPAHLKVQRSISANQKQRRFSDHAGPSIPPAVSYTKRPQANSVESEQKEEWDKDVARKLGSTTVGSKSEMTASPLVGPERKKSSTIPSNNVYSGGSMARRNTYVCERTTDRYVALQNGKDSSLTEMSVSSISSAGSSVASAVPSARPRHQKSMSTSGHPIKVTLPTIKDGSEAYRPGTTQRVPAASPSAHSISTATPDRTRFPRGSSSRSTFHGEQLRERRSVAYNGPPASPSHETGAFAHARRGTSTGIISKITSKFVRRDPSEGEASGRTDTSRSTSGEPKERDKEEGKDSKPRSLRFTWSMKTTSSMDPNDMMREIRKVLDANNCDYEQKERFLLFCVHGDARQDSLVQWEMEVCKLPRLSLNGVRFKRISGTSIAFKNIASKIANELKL

[19] = molecular target: Serine/threonine-protein kinase MARK1 (Homo sapiens) (UniProt Q9P0L2); details: at 1 µM
[20] = molecular target: MAP/microtubule affinity-regulating kinase 3 (Homo sapiens) (UniProt P27448); details: at 0.1 µM;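 note: mean percent inhibition of MARK3 kinase activity, measured within the GSK PKIS screening panel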
MAP/microtubule affinity-regulating kinase 3 (Homo sapiens), sequence (P27448 whole entry, looked up): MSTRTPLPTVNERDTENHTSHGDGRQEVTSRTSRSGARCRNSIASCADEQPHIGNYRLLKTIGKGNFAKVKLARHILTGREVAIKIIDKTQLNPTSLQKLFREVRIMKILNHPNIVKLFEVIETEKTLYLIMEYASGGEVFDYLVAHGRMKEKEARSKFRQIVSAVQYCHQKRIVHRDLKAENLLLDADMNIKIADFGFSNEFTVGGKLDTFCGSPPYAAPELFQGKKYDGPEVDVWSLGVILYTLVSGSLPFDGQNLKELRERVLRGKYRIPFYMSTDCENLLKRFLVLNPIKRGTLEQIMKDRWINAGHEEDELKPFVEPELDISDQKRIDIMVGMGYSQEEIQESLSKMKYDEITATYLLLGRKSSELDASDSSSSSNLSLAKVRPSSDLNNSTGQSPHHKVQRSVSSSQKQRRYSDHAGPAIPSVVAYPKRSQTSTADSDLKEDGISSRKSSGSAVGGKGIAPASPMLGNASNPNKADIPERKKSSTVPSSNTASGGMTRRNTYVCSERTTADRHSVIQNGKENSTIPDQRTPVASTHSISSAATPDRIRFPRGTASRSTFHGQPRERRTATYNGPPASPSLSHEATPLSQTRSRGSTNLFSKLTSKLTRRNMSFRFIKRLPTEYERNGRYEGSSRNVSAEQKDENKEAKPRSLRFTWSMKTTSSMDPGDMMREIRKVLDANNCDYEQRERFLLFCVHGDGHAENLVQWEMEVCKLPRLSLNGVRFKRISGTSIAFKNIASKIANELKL

Calcium/calmodulin-dependent protein kinase type II subunit delta (Homo sapiens), sequence (Q13557 whole entry): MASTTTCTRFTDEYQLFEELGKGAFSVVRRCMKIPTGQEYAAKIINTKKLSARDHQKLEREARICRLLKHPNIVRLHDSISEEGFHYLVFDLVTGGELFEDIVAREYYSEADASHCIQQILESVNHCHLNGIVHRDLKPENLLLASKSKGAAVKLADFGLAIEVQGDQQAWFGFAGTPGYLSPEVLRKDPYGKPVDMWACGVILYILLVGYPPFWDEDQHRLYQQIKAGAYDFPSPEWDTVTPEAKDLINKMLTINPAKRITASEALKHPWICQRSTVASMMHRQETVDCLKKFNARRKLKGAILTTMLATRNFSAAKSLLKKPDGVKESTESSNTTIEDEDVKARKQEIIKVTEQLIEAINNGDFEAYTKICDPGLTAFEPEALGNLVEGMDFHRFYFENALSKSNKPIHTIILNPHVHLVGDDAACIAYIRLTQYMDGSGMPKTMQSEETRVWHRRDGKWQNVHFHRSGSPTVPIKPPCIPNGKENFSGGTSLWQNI
Calcium/calmodulin-dependent protein kinase type II subunit alpha (Homo sapiens), sequence (Q9UQM7 whole entry): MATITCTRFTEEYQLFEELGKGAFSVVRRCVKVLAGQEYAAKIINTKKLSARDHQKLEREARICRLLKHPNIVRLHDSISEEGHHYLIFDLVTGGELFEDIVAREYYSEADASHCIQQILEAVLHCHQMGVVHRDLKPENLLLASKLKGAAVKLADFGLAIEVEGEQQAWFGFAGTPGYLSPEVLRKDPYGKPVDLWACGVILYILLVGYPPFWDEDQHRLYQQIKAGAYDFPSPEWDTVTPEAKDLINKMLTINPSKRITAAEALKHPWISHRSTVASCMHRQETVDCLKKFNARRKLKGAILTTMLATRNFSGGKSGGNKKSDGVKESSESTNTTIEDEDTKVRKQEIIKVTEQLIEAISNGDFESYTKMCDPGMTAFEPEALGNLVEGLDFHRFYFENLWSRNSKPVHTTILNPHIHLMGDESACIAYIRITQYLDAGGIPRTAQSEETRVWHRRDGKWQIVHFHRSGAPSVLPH

| Structure (SMILES) | inhibition [1] | inhibition [2] | inhibition [3] | inhibition [4] | inhibition [5] | inhibition [6] | inhibition [7] | inhibition [8] | inhibition [9] | inhibition [10] | inhibition [11] | inhibition [12] | inhibition [13] | inhibition [14] | inhibition [15] | inhibition [16] | inhibition [17] | inhibition [18] | inhibition [19] | inhibition [20] |
| --- | --- | --- | --- | --- | --- | --- | --- | --- | --- | --- | --- | --- | --- | --- | --- | --- | --- | --- | --- | --- |
| O=C1NC(=O)C(c2ccccc2Cl)=C1Nc1cccc(O)c1 | 5.26% | 3.96% | 11.7% | 0.91% | 1.07% | -0.11% | 1.92% | 1.18% | 2.39% | 3.2% | 3.55% | -0.07% | 1.16% | 1.27% | 1.05% | 1.45% | 1.77% | 1.97% | 8.19% | 1.72% |
| O=C1NC(=O)C(N2CCc3ccccc32)=C1c1ccc(Cl)cc1 | 2.12% | 4.21% | 5.17% | 0.68% | 0.58% | 9.38% | 12.7% | 8.35% | 8.52% | 11.1% | 13.8% | 1.5% | 1.94% | 4.64% | 5.01% | 10.4% | 10.3% | 3.93% | 5.85% | 5.98% |
| c1cnn2ncc(-c3ccnc(Nc4ccc5c(c4)OCCO5)n3)c2c1 | 15.3% | 7.61% | 35.7% | 0.39% | 1.89% | 0.16% | 6.81% | 2.96% | 9.21% | 3.38% | 3.76% | 1.81% | 1.89% | 2.05% | 2.24% | 3.74% | 3.81% | 4.18% | 24.3% | 5.06% |
| NCc1ccc(-c2nc(-c3ccc(Cl)c(O)c3)c(-c3ccncc3)[nH]2)cc1 | 2.11% | -0.18% | 2.12% | 0.6% | 0.53% | -0.88% | 2.53% | -0.52% | 0.67% | 0.81% | 1.16% | 3.34% | 5.14% | -0.41% | -0.56% | 15.5% | 30.9% | 2.03% | 2.6% | 0.33% |
| CCn1c(-c2nonc2N)nc2cncc(C(=O)N3CCNCC3)c21 | 4.17% | 4.29% | 6.57% | -0.66% | 1.55% | 6.55% | 13.8% | 2.96% | 5.6% | 8.7% | 8.15% | 0.84% | 1.96% | 2.84% | 5.04% | 6.65% | 10.7% | 2.63% | 3.48% | 5.76% |
| Cc1nn(C)c2cc(N(C)c3ccnc(Nc4cccc(S(N)(=O)=O)c4)n3)ccc12 | 1.72% | 2.35% | 3.73% | 1.4% | 1.88% | 4.46% | 56% | 6.25% | 9.6% | 8.62% | 8.09% | 0.57% | 0.12% | 3.83% | 3.29% | 8.73% | 11% | 3.07% | 4.05% | 0.92% |
| CCCN1CCC=C(c2ccc(Nc3nc(Nc4ccccc4C(N)=O)c4cc[nH]c4n3)c(C)c2)C1 | 8.19% | 5.36% | 20.6% | -0.28% | 9.19% | 1.09% | 8.05% | 13.1% | 51.3% | 6.81% | 6.22% | -0.54% | 3.15% | 2.63% | 4.94% | 3.15% | 6.16% | 2.76% | 16.1% | 2.37% |
| COc1cc2ncn(-c3cc(O[C@@H](C)c4ccccc4Cl)c(C(N)=O)s3)c2cc1OC | -1% | 2.63% | 5.01% | -1.47% | -3.56% | 9.31% | 11.3% | 8.19% | 11.6% | 13.5% | 8.9% | -1.19% | 3.6% | 5.43% | 5% | 9.03% | 10.9% | 4.26% | 9.07% | 4.06% |
| Nc1ncnc2occ(-c3ccc(NC(=O)Nc4cc(C(F)(F)F)cc(C(F)(F)F)c4)cc3)c12 | 2.09% | 2.95% | 1.63% | 0.17% | 3.99% | 1.83% | 5.4% | 1.45% | 2.14% | 1.57% | 3.18% | 0.95% | 1.34% | 0.92% | 0.1% | 2.58% | 4.92% | 0.83% | -0.19% | 3.3% |
| CC1=C(C(=O)Nc2ccc3[nH]ncc3c2)C(c2ccc(F)cc2)NC(=O)N1 (centres undefined) | 0.1% | 1.48% | 1.35% | 0.3% | -0.21% | 0.87% | 4.3% | 1.2% | 2.29% | 1.6% | 1.59% | 1.36% | -0.03% | 1.48% | 1.87% | 1.46% | 1.05% | 2.81% | 9.5% | 0.23% |
| CNC(=O)c1cncc(/C=C/c2c(Cl)cccc2Cl)c1 | 4.95% | 3.11% | 8.55% | 0.01% | 3.19% | 0.16% | 4.57% | 2.6% | 9.62% | 2.23% | 0.5% | -4.5% | -0.73% | 0.7% | 2.98% | 2.14% | 1.96% | 2.05% | 2.47% | 1.82% |
| CC1=C(C(=O)Nc2ccc3[nH]ncc3c2)C(c2ccc3ccccc3c2)CC(=O)N1 (centres undefined) | 0.99% | 0.33% | 3.19% | 1.12% | 0.1% | 0.95% | 3.91% | 1.29% | 4.21% | 0.55% | 0.51% | 0.76% | -1.57% | 0.66% | 0.45% | 0.74% | 2.13% | 1.86% | 3.48% | 0.58% |
| CS(=O)(=O)CCN(CC#N)Cc1ccc(-c2ccc3ncnc(Nc4ccc(OCc5cccc(F)c5)c(Cl)c4)c3c2)o1 | -2.02% | 1.25% | 2.48% | -2.98% | -0.45% | 0.28% | 2.55% | 0.67% | 1.7% | -0.47% | -1.52% | -4.32% | -2.59% | 0.26% | 0.64% | 0.54% | -0.02% | 0.76% | -0.29% | – |
